Assay results reported in PubChem BioAssay (NCI).
This is part of a sample that, as a whole, favours compounds with a hit. Of some 79,000 tested, about 15% had one in any assay. The source made the active and inactive calls. No stated cut-off is given here; in the data, active means growth inhibition above about 70%; inactive means the rest.

Columns and labels:
[1] = NCI Yeast Anticancer Drug Screen. Data for the wt1 strain (AID 149);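 further: 0% = growth of vehicle-treated wt1 cultures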; conditions: S. cerevisiae wt1 strain (SPY 50644) growth inhibition, hits give high values
How it was run: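 wt1 yeast, compound-treated; % growth inhibition vs vehicle control.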

[2] = NCI Yeast Anticancer Drug Screen. Data for the rad50EPP+ strain (AID 151);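 further: 0% = growth of vehicle-treated control cultures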; conditions: S. cerevisiae rad50 mutant strain, hits give high values
How it was run: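 Genetically defined yeast (rad50EPP+, DNA damage repair alteration) is grown with compound, and inhibition of growth is expressed relative to vehicle-treated controls.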

[3] = NCI Yeast Anticancer Drug Screen. Data for the mgt1 strain (AID 153); conditions: S. cerevisiae mgt1 mutant growth inhibition, hits give high values
How it was run: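 In the mgt1 strain, test compounds were added and growth inhibition was determined relative to vehicle-treated controls.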

[4] = NCI Yeast Anticancer Drug Screen. Data for the rad50 strain (AID 155);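 further: 0% = growth of vehicle-only cultures of the same strain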; conditions: S. cerevisiae rad50 strain growth inhibition, hits give high values
How it was run: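 Genetically altered yeast (DNA repair pathway); compound treatment; growth inhibition vs vehicle ctrl.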

[5] = NCI Yeast Anticancer Drug Screen. Data for the mec2-1 strain (AID 157); conditions: S. cerevisiae mec2-1 strain, hits give high values
How it was run: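 Each compound was tested on mec2-1 yeast, a strain altered in DNA damage repair or cell cycle control. Growth inhibition is reported relative to vehicle.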

[6] = NCI Yeast Anticancer Drug Screen. Data for the rad14 strain (AID 159);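 further: 0% = growth of vehicle-treated control cultures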; conditions: S. cerevisiae rad14 strain growth inhibition, hits give high values
How it was run: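 Test compounds were applied to a repair-deficient yeast strain. Its growth was then compared with that of cultures given vehicle alone, and inhibition was expressed relative to those controls.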

[7] = NCI Yeast Anticancer Drug Screen. Data for the sgs1 mgt1 strain (AID 161);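 further: 0% = growth of cultures given vehicle only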; conditions: S. cerevisiae sgs1 mgt1 strain, hits give high values
How it was run: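 Inhibition of yeast growth, normalised to vehicle-treated controls, is reported for a strain bearing genetic alterations in DNA damage repair.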

[8] = NCI Yeast Anticancer Drug Screen. Data for the CLN2oe strain (AID 163);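 further: 0% = growth of vehicle-only control cultures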; conditions: S. cerevisiae CLN2oe strain, hits give high values
How it was run: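 First, the altered yeast strain was treated with each compound; second, its growth was measured; finally, inhibition was derived by comparison with vehicle controls.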

[9] = NCI Yeast Anticancer Drug Screen. Data for the cln2 rad14 strain (AID 165);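 further: 0% = growth equal to vehicle treated cultures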; conditions: S. cerevisiae cln2 rad14 strain, hits give high values
How it was run: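 Test compounds were added to cln2 rad14 yeast cultures; inhibition of growth was then determined by comparison with vehicle treatment.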

[10] = NCI Yeast Anticancer Drug Screen. Data for the bub3 strain (AID 167); conditions: S. cerevisiae bub3 mutant strain, hits give high values
How it was run: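 Yeast carrying a defined mutation is treated with each compound, and growth is compared with that of vehicle-exposed cells to give inhibition.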

[11] = NCI Yeast Anticancer Drug Screen. Data for the mlh1 strain (AID 171);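 further: 0% = growth of vehicle-treated control cultures of the same strain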; conditions: S. cerevisiae mlh1 strain growth inhibition, hits give high values
How it was run: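 Inhibition values reflect reduced yeast growth in the presence of compound, referenced to vehicle controls, using a strain chosen for its alteration in DNA repair or cell cycle control.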

[12] = NCI Yeast Anticancer Drug Screen. Data for the mlh1 rad18 strain (AID 175); conditions: S. cerevisiae mlh1 rad18 strain growth inhibition, hits give high values
How it was run: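 Inhibition values reflect reduced growth of mutant yeast versus vehicle-treated controls following compound exposure; the mutations affect DNA damage repair.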

[13] = NCI Yeast Anticancer Drug Screen. Data for the rad18 strain (AID 177); conditions: S. cerevisiae rad18 mutant growth inhibition, hits give high values
How it was run: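 Steps: expose repair-mutant yeast to compound; measure growth; express as inhibition relative to vehicle control.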

[14] = at 5.0 µM (retest, dose inferred, filed as 0.5)
[15] = at 50.0 µM (retest, dose inferred, filed as 5.0)

Measured: growth inhibition

NCC(O)CSCc1ccc(Cl)cc1 (stereo not drawn)
active: [9]; at 50.0 µM 86.5% | [10]; at 50.0 µM 74.1% | [12]; at 50.0 µM 82.8%
inactive: [1]; at 1.2 µM -3% | [1]; at 3.7 µM -5% | [1]; at 11.0 µM -3% | [1]; at 33.0 µM -3% | [1]; at 100.0 µM 0% | [2]; at 1.2 µM -3% | [2]; at 3.7 µM -4% | [2]; at 11.0 µM 1% | [2]; at 33.0 µM -5% | [2]; at 100.0 µM -2% | [3]; at 1.2 µM -4% | [3]; at 3.7 µM -2% | [3]; at 11.0 µM -2% | [3]; at 33.0 µM 0% | [3]; at 100.0 µM 7% | [4]; at 1.2 µM -2% | [4]; at 3.7 µM 2% | [4]; [14] 5% | [4]; at 11.0 µM 2% | [4]; at 33.0 µM 7% | [4]; [15] 5% | [4]; at 50.0 µM 0.9% | [4]; at 100.0 µM 17% | [5]; at 1.2 µM -3% | [5]; at 3.7 µM -2% | [5]; [14] -14% | [5]; at 11.0 µM -2% | [5]; at 33.0 µM -2% | [5]; [15] 5% | [5]; at 50.0 µM 25.1% | [5]; at 100.0 µM 3% | [6]; at 1.2 µM -2% | [6]; at 3.7 µM -2% | [6]; at 11.0 µM 3% | [6]; at 33.0 µM 7% | [6]; at 100.0 µM 34% | [7]; [14] -7% | [7]; [15] 25% | [7]; at 50.0 µM 31% | [8]; at 1.2 µM -2% | [8]; at 3.7 µM 0% | [8]; at 11.0 µM -2% | [8]; at 33.0 µM 0% | [8]; at 100.0 µM 28% | [9]; [14] -7% | [9]; [15] 10% | [10]; at 1.2 µM -2% | [10]; at 3.7 µM -2% | [10]; [14] -13% | [10]; at 11.0 µM 1% | [10]; at 33.0 µM 20% | [10]; [15] 64% | [10]; at 100.0 µM 42% | [11]; at 1.2 µM -5% | [11]; at 3.7 µM -4% | [11]; at 11.0 µM -4% | [11]; at 33.0 µM -1% | [11]; at 100.0 µM 22% | [12]; [14] -5% | [12]; [15] 18% | [13]; at 1.2 µM -5% | [13]; at 3.7 µM -1% | [13]; at 11.0 µM 0% | [13]; at 33.0 µM -2% | [13]; at 100.0 µM 11%
